Test results as given in publication PMC5540273 (PLoS ONE, 2017).

Columns and labels:
Settings in all cases: concentration: 1 μM, replicates: in singlicate; n = 1
ACVR2B = system: ACVR2B
ACVRL1 = system: ACVRL1
ADCK3 = system: T1, ADCK3
T1 construct: gene CABC1

ADCK4 = system: ADCK4
AKT1 = system: AKT1
AKT2 = system: AKT2
AKT3 = system: AKT3
ALK = system: ALK
AMPK-alpha1 = system: T2, AMPK-alpha1
T2 construct: gene PRKAA1

AMPK-alpha2 = system: T3, AMPK-alpha2
T3 construct: gene PRKAA2

ANKK1 = system: ANKK1
ARK5 = system: T4, ARK5
T4 construct: gene NUAK1

ASK1 = system: T5, ASK1
T5 construct: gene MAP3K5

ASK2 = system: T6, ASK2
T6 construct: gene MAP3K6

AURKA = system: AURKA
AURKB = system: AURKB
AURKC = system: AURKC
AXL = system: AXL
BIKE = system: T7, BIKE
T7 construct: gene BMP2K

BLK = system: BLK
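Note: KINOMEscan kinase panel screen.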

Compound	%Inh (ACVR2B)	%Inh (ACVRL1)	%Inh (ADCK3)	%Inh (ADCK4)	%Inh (AKT1)	%Inh (AKT2)	%Inh (AKT3)	%Inh (ALK)	%Inh (AMPK-alpha1)	%Inh (AMPK-alpha2)	%Inh (ANKK1)	%Inh (ARK5)	%Inh (ASK1)	%Inh (ASK2)	%Inh (AURKA)	%Inh (AURKB)	%Inh (AURKC)	%Inh (AXL)	%Inh (BIKE)	%Inh (BLK)
Nc1nc(-c2nccs2)c(-c2ccnc3ccccc23)s1 [GW693542]	48%	15%	0%	39%	0%	3%	100%	36%	0%	12%	6%	0%	5%	0%	0%	0%	0%	42%	4%	42%
COC(=O)c1c(-c2ccccc2)c2cc(C(=O)O)ccc2c(=O)n1Cc1ccccc1	0%	20%	0%	0%	0%	0%	1%	0%	0%	7%	0%	5%	0%	0%	0%	11%	0%	0%	0%	0%
COc1cc2ncn(-c3cc(OCC4CCCO4)c(C(N)=O)s3)c2cc1OC (centres unmarked) [GSK204607]	0%	0%	23%	12%	0%	0%	0%	0%	0%	2%	0%	17%	7%	0%	0%	1%	80%	0%	72%	0%
Cc1cccc(-c2nc(Nc3ccncc3)c3ccccc3n2)n1 [GW855857]	36%	65%	27%	0%	20%	0%	0%	0%	0%	12%	0%	0%	0%	0%	0%	10%	0%	7%	1%	1%
Cc1cc(NCC(c2ccccc2)c2ccccc2)nc(NCc2ccc(C(F)(F)F)cc2)n1 [GW497681]	0%	0%	10%	86%	0%	0%	0%	3%	0%	0%	9%	13%	0%	0%	7%	15%	8%	0%	0%	25%
Cc1ccccc1-n1cnc2c(N)ncnc21 [SKF-97510]	0%	0%	8%	0%	8%	0%	0%	0%	0%	0%	0%	0%	7%	0%	0%	0%	0%	0%	0%	9%
Cc1nnc(-c2ccc3occ(-c4ccc(S(C)=O)cc4)c3c2)[nH]1 (centres unmarked)	14%	0%	0%	0%	5%	4%	0%	0%	99.1%	6%	28%	6%	0%	3%	25%	49%	0%	24%	0%	0%
COc1ccccc1CNC(=O)c1cc(C(=O)c2ccccc2C)c[nH]1 [GSK364507]	0%	0%	13%	34%	0%	17%	0%	21%	0%	0%	0%	10%	0%	2%	100%	22%	11%	8%	0%	17%
O=c1cc(N2CCOCC2)nc2n(Cc3cccc(Cl)c3Cl)ccn12 [GSK2286295]	3%	0%	27%	6%	0%	13%	10%	48%	0%	16%	5%	24%	0%	0%	12%	18%	23%	100%	24%	35%
O=C(Nc1n[nH]c2cc(-c3cccc(F)c3F)ccc12)C1CC1 [SB-733894]	18%	29%	6%	0%	0%	0%	1%	0%	0%	0%	0%	0%	0%	5%	23%	25%	54%	0%	21%	0%
